Screen size: about 86,000 compounds; about 1,200 (1.4%) were called active. For the sample, actives were picked, then their nearest neighbours and some compounds at random. A number with no mark means an inactive call. Cut-off read from the data, not from the text of the source: active = activity above about 200%; inactive = the rest.

This assay deals with Estrogen receptor (Homo sapiens) (UniProt P03372). Description: ERα coactivator recruitment potentiators – biochemical, TR-FRET, ERα LBD, low estradiol, primary screen (AID 639).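 Note: binding measured in presence of low estradiol as agonist stimulus; 0% = peptide alone without receptor and 100% = receptor with peptide.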 Conditions: TR-FRET ERalpha-LBD/SRC-Cy5 coactivator binding, 2 h; at 25.6 µM; stronger effect = higher value; 100 = basal binding, no effect.
Chain of Estrogen receptor (Homo sapiens) (P03372 whole entry, looked up, the tested form may be a part): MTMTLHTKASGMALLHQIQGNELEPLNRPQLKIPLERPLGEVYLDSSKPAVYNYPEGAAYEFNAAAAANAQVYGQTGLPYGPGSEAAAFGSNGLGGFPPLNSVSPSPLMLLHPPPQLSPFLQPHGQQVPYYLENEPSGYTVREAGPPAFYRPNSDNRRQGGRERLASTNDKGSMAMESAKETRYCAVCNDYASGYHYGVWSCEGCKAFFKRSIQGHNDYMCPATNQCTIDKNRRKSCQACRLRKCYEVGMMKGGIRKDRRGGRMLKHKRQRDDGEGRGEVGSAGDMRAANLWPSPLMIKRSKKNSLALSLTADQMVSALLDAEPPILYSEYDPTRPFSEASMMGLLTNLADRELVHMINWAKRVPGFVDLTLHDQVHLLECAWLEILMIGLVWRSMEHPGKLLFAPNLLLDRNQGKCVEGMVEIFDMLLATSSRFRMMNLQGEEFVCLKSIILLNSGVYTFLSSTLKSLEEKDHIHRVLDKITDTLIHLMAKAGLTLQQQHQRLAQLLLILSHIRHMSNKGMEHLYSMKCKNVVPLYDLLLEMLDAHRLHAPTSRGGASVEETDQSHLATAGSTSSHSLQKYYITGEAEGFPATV
In the case of `Cc1cc(NC(=O)CSc2nc(C(C)C)nc3sc4c(c23)CCC(C)C4)no1` (stereo unspecified), the coactivator binding (% of control) was 269% [fluorescence artefact?] (active).
Take `CCCn1c(SCC(=O)Nc2cccc(C(=O)OCC)c2)nnc1-c1ccoc1C`: the coactivator binding (% of control) was 97.2%.
For `Cc1ccc(S(=O)(=O)Oc2ccc(/C=N/NC(=O)c3c(Cl)cnn3C)cc2)cc1` the value was 106%.
Take `CCn1c(SCC(=O)Nc2cccc(F)c2)nnc1-c1cc2cc(Br)ccc2o1`: the coactivator binding (% of control) is 476% (active).
In the case of `CC1CCc2c(sc3nc4n(c(=O)c23)CCS4)C1` (stereo unspecified), the coactivator binding (% of control) was 96.2%.
Consider `COc1ccc(C(=O)Nc2nc(-c3ccc(S(=O)(=O)N4CCOCC4)cc3)cs2)cc1`, for which the coactivator binding (% of control) was 492% [fluorescence artefact?] (active).
Regarding `Cc1cccc(-c2nc3c(c(SCC(=O)N4CCOCC4)n2)CCCC3)c1`, the coactivator binding (% of control) is 94.4%.
As for `Cc1cc(C)n(-c2nc(O)cc(=O)[nH]2)n1`, the coactivator binding (% of control) is 103%.
Take `O=C(OC1CCCCC1=O)c1cccc(S(=O)(=O)NCc2ccccc2)c1` (stereo unspecified): the coactivator binding (% of control) is 96.6%.
On to `COC(=O)COc1ccc(S(=O)(=O)N2CCOCC2)cc1`, for which the coactivator binding (% of control) was 108%.
For `CCOc1cccc(NC(=O)Cn2nc(-c3ccc4c(c3)OCCO4)ccc2=O)c1`, the coactivator binding (% of control) is 214% (active).
For `CCOc1ccc(NC(=O)CN(C)CC(=O)Nc2cccc(Cl)c2C)cc1OCC` the value was 105%; for `CCCCc1nc(NCCN)c(C#N)c2c1CSC(C)(C)C2`, 85.4%.
The figure for `CCN(CC(=O)Nc1ccccc1OC)C(=O)Cn1cnc2ccccc2c1=O` is 97.9%; for `Cc1ccc(OCC(=O)Nc2ccc(-c3nnc(-c4ccco4)o3)cc2)cc1` it is 172%.
The figure for `Cc1ccc(NC(=S)NC(NC(=O)Cc2cccc3ccccc23)C(Cl)(Cl)Cl)cc1` (stereo unspecified) is 77.9%.
As to `CCC(c1nnnn1C1CCCC1)N1CCN(C(=O)c2ccco2)CC1` (stereo unspecified), the coactivator binding (% of control) was 240% [fluorescence artefact?] (active).
In the case of `O=C(CSc1nnc(-c2ccc(NS(=O)(=O)c3ccccc3)cc2)o1)NCC1CCCO1` (stereo unspecified), the coactivator binding (% of control) is 103%.
Turning to `CC(C)(C)n1nnnc1C(c1ccc(Cl)cc1)N1CCSCC1` (stereo unspecified), the coactivator binding (% of control) was 105%.
With `Cn1c(C(=O)NCCCN2CCN(c3cccc(Cl)c3)CC2)cc2c(=O)n(C)c3ccccc3c21`, the coactivator binding (% of control) is 132%.
For the compound `CCC(=O)Nc1nc2ccccc2n1Cc1ccccc1C`, the coactivator binding (% of control) was 117%.
Regarding `O=C1/C(=C/c2cccs2)CCc2ccccc21`, the coactivator binding (% of control) was 66.3%.
The figure for `COCCCNC(=O)CN1CCN(Cc2ccccc2Cl)C1=O` is 107%; for `Cc1ccc(C)c(NC2=NCC(=O)N2c2ccc3c(c2)OCCO3)c1` it is 103%.
For `O=C(c1cc2c(s1)CCC2)N1CCN(c2ccccc2)CC1`, the coactivator binding (% of control) is 19.5%.
The figure for `CCn1c(CNC(=O)c2ccccc2)nnc1SCC(=O)N1CCN(c2ccccc2)CC1` is 106%; for `COc1ccc(N2CCN(C(=O)CSc3nc4cc(OC)c(OC)cc4cc3C#N)CC2)cc1` it is 101%.
On to `COc1ccc(CC(=O)Nc2ccc(-c3nnc(-c4ccc(C)cc4)o3)cc2)cc1`, for which the coactivator binding (% of control) is 359% [fluorescence artefact?] (active).
As for `COC(=O)CSc1nc(C)c2ccc(OC)cc2n1`, the coactivator binding (% of control) is 100%.
For the compound `CC(=O)Nc1ccc(NC(=O)c2sc3nc4c(c(-c5ccc(C)cc5)c3c2N)CCC4)cc1`, the coactivator binding (% of control) was 1100% [fluorescence artefact?] (active).
As to `Cc1c(-c2ccccc2)nc(N)c(C#N)c1-c1cccs1`, the coactivator binding (% of control) was 155%.
In the case of `COCCn1c(SCc2nnc(-c3ccc(OC)c(OC)c3)o2)nc2sc3c(c2c1=O)CCC3`, the coactivator binding (% of control) was 94.4%.
With `COc1ccc(CCn2c(=N)c(C(=O)NCc3ccco3)cc3c(=O)n4cccc(C)c4nc32)cc1`, the coactivator binding (% of control) was 92.3%.
The figure for `CC(C)C[C@@H](N)c1nnc(SCC(=O)c2ccc(Cl)cc2)o1` is 100%; for `O=C(NCCCN1CCCCCC1)C1CC(=O)N(C2CCCC2)C1` (stereo unspecified) it is 688% [fluorescence artefact?] (active).
`COC(=O)c1nc2ccccc2s1`: the coactivator binding (% of control) was 116%.
Regarding `CC1CCN(C(=O)c2cc3nc(C4CC4)cc(C(F)(F)F)n3n2)CC1`, the coactivator binding (% of control) is 93.5%.
For the compound `O=C(Cn1cnc2ccccc2c1=O)NCC1COc2ccccc2O1` (stereo unspecified), the coactivator binding (% of control) was 104%.
Regarding `O=C(NCc1ccccc1)C1CCCN(S(=O)(=O)c2cccs2)C1` (stereo unspecified), the coactivator binding (% of control) is 91.1%.
For `CCCC1(C(=O)OCC)NC(c2ccc(N(C)C)cc2)C2C(=O)N(c3ccc4c(c3)OCCO4)C(=O)C21` (stereo unspecified) the value was 117%.
Regarding `CCOC(=O)Cc1csc(NC(=O)CSc2nnc(-c3cccnc3)n2Cc2ccco2)n1`, the coactivator binding (% of control) was 114%.
Regarding `Fc1ccc(-n2c(Cc3ccccc3)nnc2SCc2nc(-c3ccc(Cl)cc3)no2)cc1`, the coactivator binding (% of control) is 95.3%.
As to `COC(=O)c1cc(OC)ccc1-c1ccc(OC)cc1`, the coactivator binding (% of control) is 117%.
Regarding `Cc1cccc(C(=O)Nc2ccccc2N2CCN(c3ccc(F)cc3)CC2)c1`, the coactivator binding (% of control) is 97.2%.
For `CC1Cc2ccccc2N1C(=O)CSc1nc2ccccc2o1` (stereo unspecified) the value was 111%; for `CCOc1cccc(NC(=O)CC#N)c1`, 101%.

The values above are taken from PubChem BioAssay AID639 (Emory University Molecular Libraries Screening Center, 2007).
